Results reported in PubChem BioAssay (EPA / NIEHS).
Results filed as inconclusive are left out. A structure can be active in one record and inactive in another. Activity calls are given as the source filed them. Rule for the calls, unless noted: active = hit-call score of the fitted dose curve at least 0.9, where 1 is the maximum; inconclusive = response in the unintended direction; inactive = score below 0.9.

Assays:
[1] = Tanguay_ZF_120hpf_SWIM_legacy: (Legacy) Oregon State University Tanguay Lab 120 Hour Post-fertilization zebrafish Assay for Swim Bladder Malformation (AID 2283654);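 note: swim bladder malformation in each larva scored yes or no under brightfield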
How it was run: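 Dechorionated wild-type Tropical 5D zebrafish embryos, one per well from 6 hpf, were statically exposed at 28C until 120 hpf in 0.64% DMSO. Swim bladder malformation scored as present/absent by brightfield microscopy; not scored in dead larvae.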

[2] = Tanguay_ZF_120hpf_TRUN_legacy: (Legacy) Oregon State University Tanguay Lab 120 Hour Post-fertilization zebrafish Assay for Truncated Body (AID 2283655)
How it was run: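 Whole-embryo zebrafish screen: dechorionated 5D embryos, static exposure 6–120 hpf, 28C, sealed foil-covered plates, 0.64% DMSO. Binary truncation call; gain of signal versus DMSO baseline.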

[3] = Tanguay_ZF_120hpf_NC_legacy: (Legacy) Oregon State University Tanguay Lab 120 Hour Post-fertilization zebrafish Assay for Notochord and Tail Malformation (AID 2283656)
How it was run: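 Dechorionated Tropical 5D wild-type zebrafish embryos, one per well from 6 hpf, statically exposed to 120 hpf at 28C in 0.64% DMSO final. Notochord distortion scored present/absent by brightfield; dead embryos excluded.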

[4] = read-out: ABC Transporter (ABCB1), ABCB1 (gene 5243); assay: CLD_ABCB1_6hr: CellzDirect (CLD) Gene Expression Assay for ABC Transporter (ABCB1) at 6 hours (AID 2283659);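 note: hits raise ABCB1 transcript above the DMSO vehicle baseline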
How it was run: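 Primary human hepatocytes (two donor preparations) dosed daily for two days with chemicals at multiple concentrations, 0.2% DMSO vehicle; harvested 6 h post-dose. ABCB1 mRNA induction quantified by qNPA chemiluminescence; gain-of-signal fitted versus DMSO.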

[5] = read-out: Broad substrate specificity ATP-binding cassette transporter ABCG2 (Homo sapiens) (UniProt Q9UNQ0); assay: CLD_ABCG2_6hr: CellzDirect (CLD) Gene Expression Assay for ABC Transporter (ABCG2) at 6 hours (AID 2283660)
How it was run: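 Primary human hepatocytes dosed daily with chemicals at multiple concentrations (0.2% DMSO vehicle), harvested 6 h after dosing. ABCG2 mRNA induction read by quantitative nuclease protection assay (qNPA) chemiluminescence; gain of signal fitted against DMSO baseline.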

[6] = read-out: xenobiotic metabolism (CYP1A1), CYP1A1 (gene 1543); assay: CLD_CYP1A1_6hr: CellzDirect (CLD) Gene Expression Assay for xenobiotic metabolism (CYP1A1) at 6 hours (AID 2283661);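 for AC50: potency for transcript induction above DMSO vehicle baseline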
How it was run: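 Primary human hepatocytes from two donors, compound versus 0.2% DMSO vehicle. CYP1A1 mRNA measured 6 h after dosing by quantitative nuclease protection assay with chemiluminescent read-out; induction fitted relative to DMSO, cytotoxicity flagged by microscopy.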

[7] = read-out: xenobiotic metabolism (CYP1A2), CYP1A2 (gene 1544); assay: CLD_CYP1A2_6hr: CellzDirect (CLD) Gene Expression Assay for xenobiotic metabolism (CYP1A2) at 6 hours (AID 2283663);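 for AC50: potency is for induction meaning a rise in mRNA above DMSO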
How it was run: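 Primary human hepatocytes from two donor preparations, dosed daily with multiple concentrations in 0.2% DMSO and harvested at 6 h. CYP1A2 mRNA induction measured by chemiluminescent qNPA, gain of signal fitted against DMSO; cytotoxicity flagged morphologically.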

[8] = read-out: organic anion transporter (SLCO1B1), SLCO1B1 (gene 10599); assay: CLD_SLCO1B1_6hr: CellzDirect (CLD) Gene Expression Assay for organic anion transporter (SLCO1B1) at 6 hours (AID 2283668);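 note: active means mRNA induction above DMSO baseline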
How it was run: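 Primary human hepatocytes dosed daily with test chemicals (multiple concentrations) in 0.2% DMSO vehicle; harvested at 6 h. SLCO1B1 mRNA quantified by qNPA chemiluminescence, fitted as gain-of-signal versus DMSO; cytotoxicity from phase-contrast morphology flagged alongside.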

[9] = read-out: sulfotransferase (SULT2A), SULT2A1 (gene 6822); assay: CLD_SULT2A_6hr: CellzDirect (CLD) Gene Expression Assay for sulfotransferase (SULT2A) at 6 hours (AID 2283669);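 note: hits raise transcript level above the DMSO vehicle baseline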
How it was run: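 Primary human hepatocytes from two donor preparations were dosed daily with chemicals or 0.2% DMSO and harvested at 6 h. Transcript induction read by qNPA chemiluminescence, fitted for gain of signal relative to DMSO; morphology-based cytotoxicity annotated.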

[10] = read-out: glucuronosyltransferase (UGT1A1), UGT1A1 (gene 54658); assay: CLD_UGT1A1_6hr: CellzDirect (CLD) Gene Expression Assay for glucuronosyltransferase (UGT1A1) at 6 hours (AID 2283672)
How it was run: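 Primary human hepatocytes from two donor preparations, dosed with fresh solutions in 0.2% DMSO, harvested at 6 h. UGT1A1 mRNA measured by qNPA chemiluminescence; induction fitted upward versus DMSO.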

[11] = read-out: xenobiotic metabolism (CYP1A1), CYP1A1 (gene 1543); assay: CLD_CYP1A1_24hr: CellzDirect (CLD) Gene Expression Assay for xenobiotic metabolism (CYP1A1) at 24 hours (AID 2283673);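 note: CYP1A1 mRNA level by quantitative nuclease protection with chemiluminescence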
How it was run: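 Primary human hepatocytes dosed daily with fresh solutions in 0.2% DMSO vehicle. mRNA measured at 24 h by quantitative nuclease protection assay with chemiluminescence; gain-of-signal fit versus DMSO, with morphology-based cytotoxicity flags.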

[12] = read-out: ABC Transporter (ABCB11), ABCB11 (gene 8647); assay: CLD_ABCB11_6hr: CellzDirect (CLD) Gene Expression Assay for ABC Transporter (ABCB11) at 6 hours (AID 2283675);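 note: hits raise ABCB11 mRNA level so AC50 marks induction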
How it was run: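 Human primary hepatocytes (two donor preparations) given fresh chemical daily at multiple concentrations, vehicle 0.2% DMSO. ABCB11 mRNA induction measured 6 h after dosing by qNPA chemiluminescence versus DMSO; cytotoxicity annotated from morphology.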

[13] = CLD_ACTIN_6hr: CellzDirect (CLD) Gene Expression Assay for Baseline Control (Actin) at 6 hours (AID 2283676);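 note: active means increased actin mRNA relative to DMSO vehicle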
How it was run: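 Primary human hepatocytes dosed with fresh chemical solutions (vehicle 0.2% DMSO), harvested at 6 h. Actin mRNA quantified by quantitative nuclease protection assay with chemiluminescent read-out, as background control relative to DMSO.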

[14] = read-out: solute carrier (SLC22A6), SLC22A6 (gene 9356); assay: LTEA_HepaRG_SLC22A6: Life Technologies and Expression Analysis (LTEA) Assay for solute carrier (SLC22A6) using HepaRG (AID 2283653; active = hit-call score of the fitted dose curve at least 0.9, where 1 is the maximum; inactive = score below 0.9); settings: mRNA level, 48 h; actives raise or lower the signal
How it was run: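 HepaRG, human liver line; 48 h chemical exposure; 8-pt half-log series from 100 uM in 0.5% DMSO, duplicate wells. Readout: TaqMan qRT-PCR of SLC22A6 mRNA, housekeeping-normalised; bidirectional curve fit vs DMSO baseline.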

[15] = read-out: solute carrier (SLC10A1), SLC10A1 (gene 6554); assay: LTEA_HepaRG_SLC10A1: Life Technologies and Expression Analysis (LTEA) Assay for solute carrier (SLC10A1) using HepaRG (AID 2283657; active = hit-call score of the fitted dose curve at least 0.9, where 1 is the maximum; inactive = score below 0.9); settings: mRNA level, 48 h; actives raise or lower the signal
How it was run: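 HepaRG cells (single lot) exposed 48 h in serum-free induction medium, 8-point half-log series from 100 uM top in 0.5% DMSO, duplicate. SLC10A1 mRNA by qRT-PCR normalised to ACTB, GAPDH, POLR2A; bidirectional fit versus DMSO.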

[16] = read-out: matrix metalloproteinase-1 (MMP1), MMP1 (gene 4312); assay: LTEA_HepaRG_MMP1: Life Technologies and Expression Analysis (LTEA) Assay for matrix metalloproteinase-1 (MMP1) using HepaRG (AID 2283658; active = hit-call score of the fitted dose curve at least 0.9, where 1 is the maximum; inactive = score below 0.9); settings: mRNA level, 48 h; actives raise or lower the signal
How it was run: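 MMP1 transcript read by TaqMan qRT-PCR (Fluidigm array) after 48 h chemical exposure of HepaRG cells in serum-free induction medium. Eight-point half-log series, top 100 uM, 0.5% DMSO vehicle. Bidirectional curve fit against DMSO baseline.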

[17] = read-out: Cytochrome P450 (CYP24A1_1), CYP24A1 (gene 1591); assay: LTEA_HepaRG_CYP24A1_1: Life Technologies and Expression Analysis (LTEA) Assay for Cytochrome P450 (CYP24A1_1) using HepaRG (AID 2283671; active = hit-call score of the fitted dose curve at least 0.9, where 1 is the maximum; inactive = score below 0.9); settings: mRNA level, 48 h; actives raise or lower the signal
How it was run: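 Differentiated human HepaRG cells in serum-free induction medium, exposed 48 h in duplicate to eight half-log concentrations from 100 uM top, 0.5% DMSO. Transcript measured by TaqMan qRT-PCR, normalised to ACTB, GAPDH, POLR2A; bidirectional fitting versus DMSO.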

[18] = system: Thyroperoxidase (TPO), gene 54314; assay: CCTE_Simmons_AUR_rTPO: CCTE's Amplex UltraRed Assay for Thyroperoxidase (TPO) Inhibition, Simmons Lab (AID 2283662)
How it was run: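 Rat thyroid microsomes (5 ug protein) with 25 uM Amplex UltraRed and 300 uM H2O2 in 200 mM phosphate buffer, 30 min at 37C in dark; fluorescence 544/590 nm. Eight concentrations, 5 nM–87.5 uM final, 0.5% DMSO, triplicate biological replicates.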

[19] = CCTE_Simmons_CellTiterGLO_HEK293T: Viability Assessment in CCTE's Assays for Thyroperoxidase (TPO) Inhibition, Simmons Lab (AID 2283665);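 note: cells exposed to compound for 24 h before readout; actives reduce ATP signal below DMSO vehicle meaning cytotoxicity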
How it was run: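 HEK293T, 10 000 cells/well, DMEM + 1% FBS; 8-pt titration 5 nM–87.5 uM [final], 0.5% DMSO; 24 hr, 37C, 5% CO2; CellTiter-Glo luminescence; n=3 biological replicates.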

[20] = Tanguay_ZF_120hpf_TR_legacy: (Legacy) Oregon State University Tanguay Lab 120 Hour Post-fertilization zebrafish Assay for Touch Response (AID 2283667)
How it was run: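 Tropical 5D wild-type zebrafish embryos statically exposed to 120 hpf at 28°C, sealed and dark-covered, 0.64% DMSO final; touch response scored as present/absent by brightfield microscopy at 120 hpf. Trimethyltin chloride 5 uM positive control; dead embryos not scored.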

Measured: AC50

Broad substrate specificity ATP-binding cassette transporter ABCG2 (Homo sapiens), sequence (Q9UNQ0 whole entry, looked up): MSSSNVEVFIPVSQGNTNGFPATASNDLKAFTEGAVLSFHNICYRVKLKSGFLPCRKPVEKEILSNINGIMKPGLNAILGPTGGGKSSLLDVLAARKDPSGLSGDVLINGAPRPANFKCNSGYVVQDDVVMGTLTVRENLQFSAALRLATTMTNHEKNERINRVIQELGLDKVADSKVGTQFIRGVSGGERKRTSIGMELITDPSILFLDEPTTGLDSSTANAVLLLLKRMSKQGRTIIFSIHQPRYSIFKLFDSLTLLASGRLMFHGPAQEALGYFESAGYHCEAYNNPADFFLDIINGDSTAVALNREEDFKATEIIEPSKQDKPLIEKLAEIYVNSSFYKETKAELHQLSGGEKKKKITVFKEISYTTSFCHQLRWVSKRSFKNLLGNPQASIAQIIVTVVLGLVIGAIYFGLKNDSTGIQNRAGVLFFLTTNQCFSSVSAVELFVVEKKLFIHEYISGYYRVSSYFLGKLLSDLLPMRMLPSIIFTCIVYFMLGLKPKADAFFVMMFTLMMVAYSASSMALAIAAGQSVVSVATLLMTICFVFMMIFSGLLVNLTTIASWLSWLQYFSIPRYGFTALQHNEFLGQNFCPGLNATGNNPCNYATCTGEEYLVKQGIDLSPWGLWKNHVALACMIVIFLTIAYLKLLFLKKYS

CCCCNC(=O)OCC#CI
active: [6] 0.851 µM | [7] 0.591 µM
inactive: [1] | [2] | [3] | [4] | [5] | [6] | [7] | [8] | [9] | [10] | [11] | [12]

CC(C)Oc1cc(-n2nc(C(C)(C)C)oc2=O)c(Cl)cc1Cl
inactive: [1] | [2] | [3] | [5] | [9] | [10] | [13]
active: [6] 1.57 µM | [7] 2.19 µM | [11] 4.05 µM

CO/C=C(/C(=O)OC)c1ccccc1Oc1cc(Oc2ccccc2C#N)ncn1
inactive: [14] | [1] | [2] | [3] | [16] | [4] | [5] | [8] | [9] | [17] | [10] | [12] | [13]
active: [15] 78.6 µM

N#Cc1cc(Br)c(O)c(Br)c1
active: [11] 20 µM
inactive: [1] | [2] | [3] | [4] | [6] | [7] | [8] | [9] | [10] | [12] | [13]

OC(c1ccc(Cl)cc1)(c1cncnc1)c1ccccc1Cl (configuration not stated)
active: [15] 24.1 µM | [16] 59.8 µM | [11] 7.86 µM
inactive: [14] | [1] | [3] | [4] | [5] | [6] | [8] | [9] | [17] | [10] | [12] | [13]

COc1nc(NC(C)C)nc(NC(C)C)n1
active: [6] 3.97 µM | [11] 3.47 µM
inactive: [1] | [2] | [3] | [4] | [5] | [7] | [8] | [9] | [10] | [13]

CCCC1COC(Cn2cncn2)(c2ccc(Cl)cc2Cl)O1 (configuration not stated)
inactive: [1] | [2] | [3] | [4] | [18] | [9] | [10] | [13]
active: [6] 6.32 µM | [7] 3.01 µM | [19] 79.7 µM | [11] 6.46 µM

N#Cc1nn(-c2c(Cl)cc(C(F)(F)F)cc2Cl)c(N)c1S(=O)C(F)(F)F (configuration not stated)
inactive: [1] | [2] | [3] | [4] | [5] | [7] | [9] | [10] | [11] | [12]

CCOC(=O)C(Cl)Cc1cc(-n2nc(C)n(C(F)F)c2=O)c(F)cc1Cl (configuration not stated)
inactive: [1] | [2] | [3] | [4] | [7] | [9] | [10] | [12]
active: [6] 0.375 µM | [11] 0.39 µM

Fc1ccc(Oc2ccnc3cc(Cl)cc(Cl)c23)cc1
inactive: [1] | [2] | [3] | [5] | [20] | [10]
active: [6] 3.13 µM | [7] 5.01 µM | [11] 2.49 µM

C=CC1(C)OC(=O)N(c2cc(Cl)cc(Cl)c2)C1=O (configuration not stated)
inactive: [14] | [1] | [2] | [3] | [16] | [17] | [10] | [13]
active: [15] 77.2 µM | [6] 1.47 µM | [7] 0.828 µM | [11] 0.317 µM

Cc1ccc(-c2c(Cl)nc(C#N)n2S(=O)(=O)N(C)C)cc1
active: [6] 0.105 µM | [9] 20 µM | [11] 8.2 µM
inactive: [1] | [2] | [3] | [4] | [5] | [7] | [8] | [12] | [13]

CCOc1cc(Oc2ccc(C(F)(F)F)cc2Cl)ccc1[N+](=O)[O-]
active: [11] 4.84 µM
inactive: [1] | [2] | [3] | [4] | [5] | [8] | [9] | [10] | [12]
